The full list was thinned out, with hits kept by preference.
Cycloheximide cs = Cycloheximide Counterscreen for Small Molecule Inhibitors of Shiga Toxin | max response, % | cell reporter, cycloheximide protein synthesis inhibition counterscreen | AID 2314, 2010 | actives 12% (n = 300,000); in the data active = max response mostly above about 13%, no sharp cut-off; inactive = mostly below about 14%; also: read at 38.3 µM for the half of the compounds with a filed dose; 0% is about no effect
LmPK inhibitor = qHTS Assay for Inhibitors of Leishmania Mexicana Pyruvate Kinase (LmPK) | Q27686 | purified LmPK, Kinase-Glo ATP luminescence, 1 h | Potency, µM (highest dose often 57.5 µM), without a hit: at the highest dose activity change, negative = inhibition, usual class: inhibitors | actives 0.37% (n = 290,000); also: potency is read from the fitted curve at half-maximal effect; % is scaled to controls: 0 for no effect and ±100 for the full control effect
Target sequence (Q27686 whole entry, looked up): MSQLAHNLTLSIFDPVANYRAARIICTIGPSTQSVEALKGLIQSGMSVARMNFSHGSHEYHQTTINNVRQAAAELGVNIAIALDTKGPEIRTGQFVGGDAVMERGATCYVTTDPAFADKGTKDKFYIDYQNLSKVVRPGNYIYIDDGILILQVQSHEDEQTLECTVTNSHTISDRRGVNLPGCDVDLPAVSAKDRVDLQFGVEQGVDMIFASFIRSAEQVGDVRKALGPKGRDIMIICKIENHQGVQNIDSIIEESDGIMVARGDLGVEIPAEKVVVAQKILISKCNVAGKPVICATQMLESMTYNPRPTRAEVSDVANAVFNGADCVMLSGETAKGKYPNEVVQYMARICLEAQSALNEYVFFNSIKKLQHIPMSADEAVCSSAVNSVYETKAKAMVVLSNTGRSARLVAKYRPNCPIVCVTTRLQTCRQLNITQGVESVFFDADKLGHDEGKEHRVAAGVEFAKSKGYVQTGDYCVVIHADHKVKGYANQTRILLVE
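Pyruvate kinase activity monitored as ATP production (luciferase luminescence). Conditions: 0.1 nM enzyme, 0.5 mM PEP, 0.1 mM ADP, 1 h, RT; normalized against uninhibited and no-enzyme wells.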
RE007 growth inh = qHTS Assay for Inhibitors of the HIV-1 protein Vpr. S. pombe RE007 Vpr strain, BacTiter-Glo ATP luminescence, 24 h. Potency, µM (series often up to 92.2 µM), for inactives: at the top dose activity change, negative = less growth, usual class: inhibitors. actives 0.21% (n = 360,000); active = well fitted falling curve with a large enough effect; inconclusive = small, poorly fitted or top-dose-only effect; inactive = no such curve, though single readings can be large or run the other way; also: potency is read from the fitted curve at half-maximal effect; % is scaled to controls: 0 for no effect and ±100 for the full control effect; nearly all actives have a fitted effect of over 50% in size
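Fission yeast RE007 carrying one integrated HIV-1 vpr copy, seeded at OD 0.01 in PMG+AL medium with 23 nL pinned compound. Grown 24 h at 30 degrees; viability read by BacTiter-Glo luminescence after 5 min.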
Shiga inhibitor = A qHTS for Small Molecule Inhibitors of Shiga Toxin | actives 9.2% (n = 290,000) | Vero cells, Shiga toxin protein synthesis inhibition reporter | inhibition, % at 38.7 µM; in the data active = inhibition mostly above about 28%, no sharp cut-off; inactive = mostly below about 43%; also: 0% is about no effect
Tb PYK inh = qHTS of Trypanosoma Brucei Inhibitors; AID 624173, 2012; TbPYK enzyme, Kinase-Glo Plus ATP luminescence, 45 min; Potency, µM (highest dose often 76.8 µM), without a hit: at the top dose activity, negative = inhibition, hits mostly inhibitors; actives 0.12% (n = 410,000); pyruvate kinase (Trypanosoma brucei), Q57TT1; also: potency is read from the fitted curve at half-maximal effect; % is scaled to controls: 0 for no effect and ±100 for the full control effect; nearly all actives have a fitted effect of over 50% in size
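ADP (130 uM final) triggers the TbPYK reaction after compound addition; incubation is 45 min at room temperature. Kinase-Glo Plus is then added and luminescence imaged. Normalized data are fitted to concentration-effect curves.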
Giardia FBPA inh = qHTS Assay for Inhibitors of Fructose-1,6-bisphosphate Aldolase from Giardia Lamblia | A8B2U2 | purified Giardia FBPA | Potency, µM (series often up to 59.6 µM), without a hit: top-dose activity, negative = inhibition, most hits filed as inhibitors | actives 0.71% (n = 290,000) | AID 2451, 2010; also: potency is read from the fitted curve at half-maximal effect; % is scaled to controls: 0 for no effect and ±100 for the full control effect; nearly all actives have a fitted effect of over 55% in size
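40 nM FBPA preincubated 10 min at RT with compound (up to 57.5 uM final), then substrate plus GAPDH/TPI/NAD/arsenate coupling and diaphorase/resazurin added. Fluorescence read after 20 min at RT, 525/598 nm.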
Active calls of the source: *; ? = inconclusive; nt = not tested or not shown; [ ] = remark or other dose. Unless noted, calls follow the shape of the dose curve; as a rule, active = well fitted curve in the direction sought with a large enough effect; inconclusive = small, poorly fitted or top-dose-only effect, or another doubt; inactive = no such curve, though single readings can be large; an effect the other way counts as inactive or inconclusive.

SMILES | Cycloheximide cs | LmPK inhibitor | RE007 growth inh | Shiga inhibitor | Tb PYK inh | Giardia FBPA inh
Cc1ccc(-c2n[nH]c(=S)n2/N=C/c2ccc(C)o2)cc1 | -3 | -13% | 7% | -1 | 2.5µM* | 8%
C=CCN=Cc1sc2ccc(OCC)cc2c1O | 51* | -4% | nt | 153* | nt | -4%
Cc1cc(C)c(NC(=O)c2cc(S(=O)(=O)N3CCN(c4ccccc4F)CC3)ccc2F)c(C)c1 | nt | nt | nt | nt | 1% | nt
CC(C)(C)c1cc(/C=C2\NC(=O)NC2=O)cc(C(C)(C)C)c1O | 25* | -3% | -2% | 30 | -5% | 12%
Cc1oc2ncn(C)c(=O)c2c1C(=O)N(C)c1ccccc1F | nt | nt | nt | nt | 3% | nt
CCOC(=O)/C(=C/c1c2ccccc2cc2ccccc12)NC(=O)c1ccccc1 | 6 | -2% | -4% | -3 | 2% | -1%
CCc1ccc(S(=O)(=O)/N=C2\C=C(Nc3ccc(C(=O)O)cc3)C(=O)c3ccccc32)cc1 | -4 | -7% | -13% | -14 | -12% | 0.45µM*
O=C(Nc1cccnc1)c1cccc(-c2cc3ccccc3oc2=O)c1 | 12 | 4% | 13% | 23 | 0% | 5%
CN(C)C(CNC(=O)c1cccs1)c1ccco1 (configuration not stated) | nt | nt | -5% | nt | 0% | nt
N/C(=N\OS(=O)(=O)c1ccc(Cl)cc1)c1cccnc1 | 1 | 1% | 3% | 12 | -3% | 8%
COc1ccc2o/c(=N/NC(=O)c3cccs3)c(C(N)=O)cc2c1 | 36* | 2% | 12% | 71* | 2% | -4%
CC(=O)c1cc(C(=O)Nc2cccc(C)c2)c2ccccn12 | nt | nt | nt | nt | 1% | nt
O=C(CN1CCCN(S(=O)(=O)c2ccc(Br)cc2)CC1)Nc1cccc(C(F)(F)F)c1 | nt | nt | nt | nt | 0% | nt
Cc1nc(-c2cccc(F)c2)sc1CCNC(=O)c1c(F)cccc1Cl | nt | nt | nt | nt | -6% | nt
O=C(NCc1nc2ccccc2[nH]1)c1cccc(S(=O)(=O)N2CCOCC2)c1 | -1 | -1% | -12% | -10 | 6% | 2%
Cc1ccc([N+](=O)[O-])cc1N/C=C/C(=O)c1ccco1 | 65* | 3% | -11% | 125* | 3% | -12%
CC(=O)OCC12CC(OC(=O)CC(C)C)C(C)=CC1OC1C(O)C(OC(C)=O)C2(C)C12CO2 (configuration not stated) | nt | nt | 5.6µM* | nt | 0% | nt
CC1CCN(c2oc(-c3ccc(F)cc3)nc2C#N)CC1 | 41* | 1% | 4% | 62* | -3% | -10%
OC1CCN(c2c3c(nc4cc(-c5ccc(Cl)cc5)nn24)CCC3)CC1 | 1 | -3% | 8% | 13 | 3% | -1%
COc1ccc(C(=O)N(Cc2ccccc2)c2cccc(C)c2)cc1 | 21 | -8% | -8% | 24* | -11% | nt
COc1cc(/C=C(\C#N)c2nc3ccccc3[nH]2)ccc1OCc1cccc(C(F)(F)F)c1 | nt | nt | nt | nt | 4% | nt
O=C1[C@H]2[C@H]3[C@H](O)[C@H](O)C/C(=N/OCc4ccccc4)[C@H]3CC[C@@H]2C(=O)N1C1CCCCC1 | nt | nt | nt | nt | nt | 3%[12.9 µM]
COc1cccc(Nc2nc(-c3ccc4c(c3)OCCO4)cs2)c1 | 53* | -10% | 0% | 103* | -7% | -1%
O=C(COC(=O)c1ccc2c(c1)OCCO2)NCCC1=CCCCC1 | 23* | 3% | -11% | 100* | 6% | 7%
COc1ccccc1CNc1ccc(-c2nc(-c3ccncc3)no2)cc1[N+](=O)[O-] | nt | nt | nt | nt | 1% | nt
O=C1C(=O)N(CCN2CCOCC2)C(c2ccccc2)/C1=C(\O)c1ccc2c(c1)OCCO2 (configuration not stated) | 36* | -10% | 0% | 23* | -8% | nt
C/C=C(\C=C\[C@@H](C)C/C=C/CC/C=C/C=C\C[C@@H](OC)/C(C)=C\C=C(C)C)CC(=O)O | 13 | nt | nt | 25 | nt | 7%
S=c1[nH]cc(-c2ccccc2)n1-c1ccccc1 | 0 | 3.2µM* | 28% | -3 | ? | -5%
CC(=O)c1ccc(NC(=S)Nc2ccc(Br)c(Cl)c2)cc1 | -1 | 2% | 2% | -4 | -3% | -17%

Source: PubChem BioAssay
